# PubChem BioAssay (NCATS)
# Inconclusive results are not listed. Entries that show only a call come without a potency. Values without a mark were called inactive. Calls of active or inactive are those of the source. Calls follow the shape of the dose curve; as a rule, active = well fitted inhibition curve with a large enough effect; inconclusive = small, poorly fitted or top-dose-only effect; inactive = no such curve, though single readings can be large or run the other way.
# Biological target: Retinaldehyde dehydrogenase 3 (Homo sapiens) (UniProt P47895)
# Assay: qHTS for Inhibitors of the Aldehyde Dehydrogenase Family (ALDH1A3) Primary screen (AID 2061315)
# Conditions: ALDH inhibition qHTS; series mostly up to 56 µM
SMILES,"activity change, negative = inhibition",Potency
C[C@@H]1O[C@@H](O[C@H]2[C@H](OC(=O)[C@]34CCC(C)(C)C[C@H]3C3=CCC5[C@@]6(C)CC[C@H](O[C@@H]7O[C@H](CO[C@@H]8OC[C@H](O)[C@H](O)[C@H]8O)[C@@H](O)[C@H](O)[C@H]7O)C(C)(C)C6CC[C@@]5(C)[C@]3(C)C[C@H]4O)OC[C@@H](O)[C@@H]2O)[C@H](O)[C@H](O)[C@H]1O[C@@H]1OC[C@H](O)[C@H](O[C@@H]2OC[C@@H](O)[C@H](O)[C@H]2O)[C@H]1O (stereo partly specified),8.01% [at 11.2 µM],
CC(C)C(NC(=O)c1ccc2ccccc2n1)C(=O)NC(CC(=O)O)C(=O)COc1c(F)cccc1F (stereo unspecified),,inactive
C=C1CC23CC1(O)CCC2C1=CC2OC(=O)C(C)(C2O)C1C3C(=O)O (stereo unspecified),,inactive
CC1=C(C)C(=O)OC(C(C)C2CCC3C4C5OC5C5(O)CC(OC6OC(CO)C(OC7OC(C)C(O)C(O)C7O)C(O)C6O)CC(O)C5(C)C4CCC23C)C1 (stereo unspecified),,inactive
C/C1=C\CC[C@H](C)CCO[C@@H]2O[C@H](CO[C@@H]3OC[C@](O)(COC1=O)[C@H]3O)[C@@H](O)[C@H](O)[C@H]2O,,inactive
CCOC(=O)C(CCc1ccccc1)NC(C)C(=O)N1Cc2ccccc2CC1C(=O)O (stereo unspecified),,inactive
O=C(CCCN1CCN(c2ccc(F)cc2)CC1)NC1c2ccccc2CSc2ccccc21 (stereo unspecified),,inactive
O=C(C[C@@H]1C(C(=O)O)=CO[C@@H](O[C@@H]2O[C@H](CO)[C@@H](O)[C@H](O)[C@H]2O)/C1=C\CO)OCCc1ccc(O)cc1,,inactive
O=C(O)C(O[C@@H]1O[C@H](CO[C@@H]2O[C@H](CO)[C@@H](O)[C@H](O)[C@H]2O)[C@@H](O)[C@H](O)[C@H]1O)c1ccccc1 (stereo partly specified),,inactive
CC(=O)O[C@H]1CC(C)(C)CC2[C@@]13[C@H](O)C[C@]1(C)[C@@]2(CCC2[C@@]4(C)CC[C@H](O[C@@H]5OC[C@H](O[C@@H]6O[C@H](CO)[C@@H](O)[C@H](O)[C@H]6O[C@@H]6OC[C@@H](O)[C@H](O)[C@H]6O)[C@H](O)[C@H]5O[C@@H]5O[C@H](CO)[C@@H](O)[C@H](O)[C@H]5O)C(C)(C)C4CC[C@]21C)O[C@@H]3O (stereo partly specified),,inactive
COc1ccc(/C=C/C(=O)O[C@@H]2[C@@H](OC(C)=O)[C@@H](OC(C)=O)[C@H](O[C@H]3[C@@H]4C=CO[C@@H](O[C@@H]5O[C@H](CO)[C@@H](O)[C@H](O)[C@H]5O)[C@@H]4[C@@]4(CO)O[C@@H]34)O[C@H]2C)cc1O,,inactive
CCNc1nc(Nc2cc(F)c(C(=O)N3CCOCC3)cc2OC)ncc1C(F)(F)F,,inactive
[N-]=[N+]=N[C@]1(CO)O[C@@H](n2ccc(=O)[nH]c2=O)[C@@H](O)[C@@H]1O,,inactive
C[C@@H]1O[C@@H](O[C@H]2[C@H](O)[C@@H](O[C@@H]3O[C@H](CO)[C@H](O)[C@H](O)[C@H]3O)[C@H](O[C@H]3CC[C@@]4(C)C(CC[C@]5(C)C4CC=C4[C@@H]6CC(C)(C)CC[C@]6(C(=O)O[C@@H]6O[C@H](CO)[C@@H](O)[C@H](O)[C@H]6O)CC[C@]45C)C3(C)C)O[C@@H]2C(=O)O)[C@H](O)[C@H](O)[C@H]1O (stereo partly specified),,inactive
CCCCc1nc(C)c(CC(=S)N(C)C)c(=O)n1Cc1ccc(-c2ccccc2-c2nn[nH]n2)cc1,,inactive
CCC(C)C1NC(=O)C(Cc2ccccc2)NC(=O)C(CCCCCC(=O)C(O)CO)NC(=O)C2CCCCN2C1=O (stereo unspecified),,inactive
O=C1N(CC2CCCCN2)CCN1c1ccccc1 (stereo unspecified),,inactive
C[C@@H](Cc1cc2c(c(C(N)=O)c1)N(CCCO)CC2)NCCOc1ccccc1OCC(F)(F)F,,inactive
O=C1OCC(c2ccccc2)=C1Cc1ccccc1,,inactive
Cc1cc(CNC(=O)c2cc(C(=O)NCc3ccc(F)c(C)c3)ncn2)ccc1F,,inactive
CC1(C)CC[C@]2(C(=O)O)CC[C@]3(C)C(=CCC4[C@@]5(C)CC[C@H](O[C@@H]6O[C@H](CO)[C@@H](O)[C@H](O)[C@H]6O[C@@H]6O[C@H](CO)[C@@H](O)[C@H](O)[C@H]6O)[C@@](C)(CO)C5CC[C@]43C)[C@@H]2C1 (stereo partly specified),,inactive
